Values joined by “and” are separate entries in the source; they are usually repeats but may differ in a detail not shown here. Identical values can stand only once. The campaign covered roughly 16,000 compounds. About 4,000 (25%) were called active. Roughly 26% stayed inconclusive and do not appear here. The call rests on the fitted dose curve; in most records, active means well fitted curve in the direction sought with a large enough effect; inconclusive means small, poorly fitted or top-dose-only effect, or effect the other way; inactive means no such curve, though single readings can be large or run the other way. Only a sample is shown. Some structures have more than one record in an assay (separate samples or runs), and their calls can disagree.
On the % scale 0 is the no-effect control and ±100 the full control effect.

The assay deals with Cytochrome P450 2C9 (Homo sapiens) (UniProt P11712). As to the kind of experiment: Cytochrome panel assay with activity outcomes. Conditions: recombinant CYP, pro-luciferin dealkylation, luminescence, p450-cyp2c9; series mostly up to 57.1 µM; activity, negative = inhibition: at the top concentration.
Chain of Cytochrome P450 2C9 (Homo sapiens) (P11712 whole entry, looked up): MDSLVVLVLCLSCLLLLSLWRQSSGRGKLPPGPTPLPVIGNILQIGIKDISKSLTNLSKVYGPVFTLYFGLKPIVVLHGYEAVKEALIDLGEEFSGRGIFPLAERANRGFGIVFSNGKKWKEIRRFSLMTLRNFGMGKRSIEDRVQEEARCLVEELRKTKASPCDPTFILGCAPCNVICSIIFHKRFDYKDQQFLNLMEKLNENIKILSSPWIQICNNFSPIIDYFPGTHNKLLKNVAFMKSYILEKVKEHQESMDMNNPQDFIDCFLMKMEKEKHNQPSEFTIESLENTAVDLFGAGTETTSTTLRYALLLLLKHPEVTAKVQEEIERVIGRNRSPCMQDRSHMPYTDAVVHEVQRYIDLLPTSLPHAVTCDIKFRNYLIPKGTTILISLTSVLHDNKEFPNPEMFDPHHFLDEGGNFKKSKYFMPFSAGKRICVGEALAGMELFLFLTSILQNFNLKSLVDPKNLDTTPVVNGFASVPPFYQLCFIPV
With `c1ccc2sc(SCSc3nc4ccccc4s3)nc2c1`, the activity, negative = inhibition was -1.3% [at 11.4 µM] (inactive). On the same count and under the same terms, the result for `CN(C)c1ccc(-c2cncnc2NCc2ccccc2)cc1` reads -13.6% [at 2.29 µM] (inactive). As to `Cc1nn(-c2ccccc2)c2c1C(c1ccc(O)c(O)c1)N1C(=N2)C(Nc2ccccc2)=Nc2ccccc21` (stereo not drawn), the AC50 was 1.26 µM (active).

On to `O=C(NCc1cccnc1)/C(=C/c1ccc(-c2cccc(Cl)c2)o1)S(=O)(=O)c1ccccc1`, for which the AC50 is 6.31 µM (active).

With `CC(C)N=c1cc2n(-c3ccc(Cl)cc3)c3ccccc3nc-2cc1Nc1ccc(Cl)cc1`, the AC50 entry was “inactive”.

As for `O=C1C(=O)c2ccccc2C(O)=C1C(CCc1ccccc1)C1=C(O)c2ccccc2C(=O)C1=O`, the AC50 was 3.16 µM (active).

On to `Clc1ccccc1-c1nc(N/N=C/c2cccnc2)c2ccccc2n1`, for which the AC50 is 2.24 µM (active).

`CC(=O)C1=C(O)C=C(c2ccco2)CC1c1ccco1` (stereo not drawn): the concentration at half-maximal activity (AC50) is 7.94 µM (active). For `O[C@]1(c2ccccc2)c2ccccc2NC2=NCCN21`, the activity, negative = inhibition is 3.96% [at 11.4 µM] (inactive).

Regarding `CCOC(=O)c1ccccc1Oc1c(F)c(F)nc(NCCO)c1F`, the AC50 is 6.31 µM (active). On the same count and under the same terms, the value for `N=C1/C(=C/c2cccs2)C(=O)N=C2SN=C(SCc3ccccc3)N12` was 0.316 µM (active). In the case of `COc1cc([C@H]2c3cc4c(cc3[C@@H](O)[C@@H]3COC(=O)[C@H]23)OCO4)cc(OC)c1OC`, the AC50 was 6.31 µM (active). For the molecule `COc1ccc(NC(=O)c2ccc(-c3ccc(-c4noc(C)n4)cc3C)cc2)cc1N1CCN(C)CC1`, the AC50 result is “inactive and 7.94 µM (active)”. For the molecule `CN(Cc1ccccc1)C(=O)CC(c1ccccc1)c1cc(Cl)ccc1O` (stereo not drawn), the AC50 is 4.47 µM (active). Turning to `NC(N)=N/N=C\c1ccc(O)c(C(=O)O)c1`, the activity, negative = inhibition is 2.83% [at 11.4 µM] (inactive). The same measure, in the same setting: the result for `CCCCN1CCCC[C@H]1C(=O)Nc1c(C)cccc1C` reads 18.9% [at 25.6 µM] (inactive).

Turning to `CSc1nc(Sc2cccc(Cl)c2)c2ccccc2n1`, the AC50 was 0.251 µM (active). Regarding `CN(C)CCNS(=O)(=O)N(C)C`, the activity, negative = inhibition is 11.3% [at 11.4 µM] (inactive).

Regarding `COc1c(Cl)cc(Cl)cc1CNCCNCC(C)O` (stereo not drawn), the “activity, negative = inhibition” value was 15.2% (inactive). On to `c1ncc(-c2ccoc2)c(NC2CC2)n1`, for which the activity, negative = inhibition is 5.65% [at 2.29 µM] (inactive). As for `CCc1ccc(-c2ccc(C(=O)C(F)(F)F)[nH]2)cc1`, the “activity, negative = inhibition” value was -28.7% (inactive). On to `CCOC(=O)c1nn(-c2ccccc2)c(-c2ccccc2)c1C(=O)c1ccccc1`, for which the AC50 is 10 µM (active). In the case of `NC(N)=NC(N)=Nc1ccc(S(N)(=O)=O)cc1`, the activity, negative = inhibition was -4.01% [at 11.4 µM] (inactive). `Cc1nc2cnc(N3CCN(C)CC3)nc2n(C)c1=O`: the “activity, negative = inhibition” value was 3.4% (inactive). In the case of `CC[n+]1c(/C=C/Nc2ccccc2)oc2ccccc21`, the “activity, negative = inhibition” value was 3.83% (inactive). Still for that read-out and setting: the result for `O=C(O)/C(=C\c1ccc(O)cc1)c1cccc2ccccc12` reads -3.39% [at 11.4 µM] (inactive).

Take `CCNc1ncc2nc(-c3cn(C)c4ccccc34)c(=O)n(Cc3cccc(OC)c3)c2n1`: the “activity, negative = inhibition” value was -16.9% (inactive).

On to `COc1ccc(C(=O)N2CCC3(CCCN(Cc4ccccc4)C3)CC2)cc1`, for which the “activity, negative = inhibition” value was 4.43% (inactive). For `CN(Cc1ccco1)c1ccnc(-c2cccnc2)n1`, the “activity, negative = inhibition” value was 16.4% [at 2.29 µM] (inactive). As to `CN(C)c1nc(-c2cccc(NS(C)(=O)=O)c2)nc2ccccc12`, the activity, negative = inhibition was 15.7% [at 2.29 µM] (inactive). Still for that read-out and setting: the value for `CO[C@H]1COC(=O)[C@H](C)COC(=O)C/C=C\[C@@H](C)[C@H](OC)COC(=O)C/C=C\[C@@H]1C` was 8.36% [at 11.4 µM] (inactive). Still for that read-out and setting: the result for `Cc1nc2ccccc2n1CC(=O)N/N=C\c1ccccn1` reads -16% (inactive); that for `Cc1ccc(C(=O)c2c[nH]c(C(=O)NCCCN3CCOCC3)c2)cc1`, -2.52% (inactive). `CO[C@@H]1COC(=O)[C@H](C)NC(=O)[C@@H](C)COC(=O)CCC[C@H]1C`: the activity, negative = inhibition is 10.9% [at 11.4 µM] (inactive).

Consider `COc1ccc(N=Cc2ccc(CNS(=O)(=O)c3ccc(Cl)cc3)o2)cc1`, for which the “activity, negative = inhibition” value is -5.91% (inactive).

Turning to `Cc1ccc(S(=O)(=O)N(C)CC(=O)O/N=C(\N)c2ccccn2)cc1`, the “activity, negative = inhibition” value is 30% (inactive).

For the molecule `O=C(O)c1cc(-c2ccc(-c3ccccc3)cc2)nc2cc3ccccc3cc12`, the activity, negative = inhibition was -27% [at 11.4 µM] (inactive). Consider `N=c1c(C(=O)NC2CCCC2)cc2c(=O)n3ccccc3nc2n1C1CCCC1`, for which the “activity, negative = inhibition” value was -18.4% (inactive).

For `C/C(=N/O)[C@@H]1C[C@H](CC(=O)O)C1(C)C`, the activity, negative = inhibition was -6.68% [at 11.4 µM] (inactive). Take `CCC(Sc1nc(C)cc(=O)[nH]1)C(=O)Nc1nc2c(s1)CCCC2` (stereo not drawn): the concentration at half-maximal activity (AC50) was 7.94 µM (active). On to `Cc1ccc(-c2n[nH]c(=S)n2/N=C/c2cccn2C)cc1`, for which the AC50 was 12.6 µM (active). Turning to `COc1ccc(-n2c(=O)cnc3cnc(Oc4cccc(Cl)c4)nc32)cc1`, the AC50 entry was “inactive”. Take `O=C1[C@H]2[C@H]3[C@H](O)[C@H](O)C/C(=N/OC[C@@H](O)COCc4ccco4)[C@H]3CC[C@@H]2C(=O)N1C1CCCCC1`: the activity, negative = inhibition is 23.1% [at 11.4 µM] (inactive). As for `N=C(C[C@@H](O)COc1ccccc1-c1ccccc1)N1CCCCC1`, the “activity, negative = inhibition” value was -27.4% (inactive). Regarding `O=C(Oc1ccccc1)N1CCC[C@@]2(CCN(c3ncccn3)C2)C1`, the AC50 was 10 µM (active).

`CCOCCn1c(CN(Cc2ccccc2)Cc2ccccc2)nc2c1c(=O)[nH]c(=O)n2C`: the AC50 is 7.94 µM (active).

For the molecule `CN(C)c1ccc(-c2nc(NC3CCNCC3)c3ccccc3n2)cc1`, the “activity, negative = inhibition” value is 12.7% [at 2.29 µM] (inactive). With `CCN(CC(=O)Nc1ccc([N+](=O)[O-])cc1OC)c1ccccc1`, the half-maximal activity concentration (AC50) was 2.82 µM (active).

These data come from PubChem BioAssay AID1851 (National Center for Advancing Translational Sciences (NCATS), 2009).
